Experimental data as given in PubChem BioAssay (NCI).
Compounds without any hit were thinned out: in the full panel of roughly 79,000, 15% have a hit. Rule as the data show it: active = growth inhibition above about 70%; inactive = the rest.

Legend:
[1] = NCI Yeast Anticancer Drug Screen. Data for the rad50 strain (AID 155);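 also: 0% = growth of vehicle-only cultures of the same strain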; settings: S. cerevisiae rad50 strain growth inhibition; at 50.0 µM; active compounds read high
Outline: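 Growth of the mutant yeast was measured after compound exposure and referenced to vehicle-treated cultures.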

[2] = NCI Yeast Anticancer Drug Screen. Data for the mec2-1 strain (AID 157); settings: S. cerevisiae mec2-1 strain, at 50.0 µM, active compounds read high
Outline: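 Compounds were applied to mec2-1 yeast cells. Their growth was then compared with that of vehicle-treated cultures to give growth inhibition.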

[3] = NCI Yeast Anticancer Drug Screen. Data for the sgs1 mgt1 strain (AID 161);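 also: 0% = growth of cultures given vehicle only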; settings: S. cerevisiae sgs1 mgt1 strain, at 50.0 µM, active compounds read high
Outline: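 Percent growth inhibition was derived by comparing compound-exposed mutant yeast with vehicle-exposed cultures. The strain carries alterations in DNA damage repair.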

[4] = NCI Yeast Anticancer Drug Screen. Data for the cln2 rad14 strain (AID 165);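 also: 0% = growth equal to vehicle treated cultures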; settings: S. cerevisiae cln2 rad14 strain, at 50.0 µM, active compounds read high
Outline: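 Strain: cln2 rad14 yeast, altered in cell cycle control and DNA damage repair. Read-out: growth inhibition vs vehicle.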

[5] = NCI Yeast Anticancer Drug Screen. Data for the bub3 strain (AID 167); settings: S. cerevisiae bub3 mutant strain, at 50.0 µM, active compounds read high
Outline: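 Whole-cell yeast assay. The mutant strain was incubated with compounds, and growth inhibition was determined by comparison with vehicle-treated cells.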

[6] = NCI Yeast Anticancer Drug Screen. Data for the mlh1 rad18 strain (AID 175); settings: S. cerevisiae mlh1 rad18 strain growth inhibition; at 50.0 µM; active compounds read high
Outline: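 A repair-deficient yeast strain is exposed to test compound, and growth is scored relative to vehicle-treated controls.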

Measured: growth inhibition

COC(=O)c1nc(NN)[nH]c(=O)c1C
inactive: [1] -2.1% | [2] -21.1% | [3] -27.6% | [4] 3.35% | [5] -26.6% | [6] -15.1%

COC(=O)/C(=N\NC(N)=O)C(C(=O)C=C(C)C)C(=O)C(=O)Nc1ccc(Cl)c(Cl)c1 (stereo unspecified)
inactive: [1] -9% | [2] -40.6% | [3] -34.6% | [4] 12.2% | [5] -17% | [6] -27.6%

CCCNC(C#N)c1ccc(C(C#N)NCCC)cc1 (stereo unspecified)
inactive: [1] -4.6% | [2] -10.4% | [3] -12.6% | [4] -5.9% | [5] -23.8% | [6] -7.8%

C=C(C)C(C)(C)/C(C)=N\Nc1ccc([N+](=O)[O-])cc1[N+](=O)[O-]
inactive: [1] -0.15% | [2] -7.6% | [3] 6.2% | [4] -23.5% | [5] -0.15% | [6] -8.75%

Cc1cc(N)ccc1N=Nc1ccc(Sc2ccc(N=Nc3c(S(=O)(=O)O)cc4cc(S(=O)(=O)O)c(N=Nc5ccc([N+](=O)[O-])cc5)c(N)c4c3O)cc2)cc1
inactive: [1] -77% | [2] -27.9% | [3] -32.4% | [4] -95.8% | [5] -65.8% | [6] -27.9%

CCCC(CC)C(=O)NC(N)=O (stereo unspecified)
inactive: [1] -7.2% | [2] -5.9% | [3] -7.8% | [4] -8.55% | [5] -20.2% | [6] 8.7%

COc1ccn(C2OC(=O)C(C)(C)C2=O)c(=O)n1 (stereo unspecified)
inactive: [1] -0.4% | [2] -15.4% | [3] 0.55% | [4] -1.2% | [5] -9.4% | [6] -12.6%

Nc1ccc(CC(=O)O)cc1
inactive: [1] 28.6% | [2] -10.7% | [3] -26.4% | [4] -47.2% | [5] 7.25% | [6] 0.05%

CC(C)C1OC2OCCCC2C(C(C)C)O1 (stereo unspecified)
inactive: [1] 17.2% | [2] -5.85% | [3] 8.15% | [4] -11.9% | [5] -22.1% | [6] 11%

O=C(O)C(O)C(O)C(O)C(O)C(=O)O.[Cu+2] (stereo unspecified)
inactive: [1] 1.2% | [2] -6.15% | [3] 2.25% | [4] 0% | [5] -4.4% | [6] 15.2%

Cc1ccc(NCC#N)cc1
inactive: [1] 27.1% | [2] 15.2% | [3] -1.1% | [4] -12.6% | [5] 15.4% | [6] 36.5%

COc1ccc(CN2CCCN(Cc3ccc(OC)cc3)C2c2ccc([N+](=O)[O-])cc2)cc1
inactive: [1] -0.3% | [2] 14.8% | [3] 12.8% | [4] -18.7% | [5] 32.9% | [6] -16.6%

Cc1nc2c(c(-c3ccc(Cl)cc3)n1)Cc1c(ccc3ccccc13)O2
inactive: [1] -15.4% | [2] -5.9% | [3] -9.2% | [4] -0.1% | [5] -28.8% | [6] -19%

CCOc1nc(C)cc(C(=O)OC)c1C#N
inactive: [1] 18.4% | [2] 15.7% | [3] 19.6% | [4] 17.4% | [5] 0.3% | [6] 2%

O=C(N=Nc1c(O)[nH]c2c(Cl)cc(Cl)cc12)c1ccccc1O
inactive: [1] -1.1% | [2] -0.55% | [3] -9.5% | [4] 12.5% | [5] -8.95% | [6] 3.85%

O=C1NC(Cc2cccc(I)c2)C(=O)N1c1ccccc1 (stereo unspecified)
inactive: [1] 37.3% | [2] 3.1% | [3] 31.9% | [4] 28.8% | [5] 16.4% | [6] 29.4%

O=C1NOCC1NCc1c(O)ccc2ccccc12 (stereo unspecified)
inactive: [1] 19.9% | [2] 13.2% | [3] 33.7% | [4] 26.6% | [5] 17.9% | [6] 23.2%

CC12CCC3C(CCC4CC(O)(C(=O)O)CC43C)C1CCC2O (stereo unspecified)
inactive: [1] -16.9% | [2] -3.05% | [3] -19.9% | [4] 5.15% | [5] -7.55% | [6] -19.3%

CC(C)[Si](OC1=C(c2ccccc2)C(NC(=O)/C=C/c2ccc([N+](=O)[O-])cc2)CCC1)(C(C)C)C(C)C (stereo unspecified)
inactive: [1] 19.2% | [2] 4.15% | [3] -0.2% | [4] -6.7% | [5] -5.35% | [6] 29.9%

O=C1C(Cl)C(c2ccccc2)N1n1cnc2ccccc2c1=O (stereo unspecified)
inactive: [1] -16.2% | [2] -2.15% | [3] -24.1% | [4] -3.3% | [5] 3.9% | [6] -12.7%

Clc1ccc2sc(-n3ccc4ccccc43)nc2c1
inactive: [1] -35.9% | [2] -12.3% | [3] -24.7% | [4] 7.65% | [5] -15.4% | [6] -30.7%

Cc1cc(=O)c2cccc(-c3ccccc3)c2[nH]1
inactive: [1] 19.5% | [2] 1.25% | [3] 1.15% | [4] -30.9% | [5] -12.9% | [6] 22.2%

CC[n+]1c(-c2ccccc2)c2cc(NCCCN)ccc2c2ccc(N)cc21
inactive: [1] 33% | [2] 15.8% | [3] 8.8% | [4] 6.3% | [5] 3.75% | [6] 40.5%

O=C(O)CCCC#CCCCC(=O)O
inactive: [1] 10.4% | [2] 4.5% | [3] 2% | [4] 17.3% | [5] 25.8% | [6] -13.7%

CCOC(=O)CCC(C)(C#N)c1ccccc1 (stereo unspecified)
inactive: [1] -2.35% | [2] 0.65% | [3] 2.5% | [4] -9.1% | [5] 5.75% | [6] -0.05%

CC(=O)C1CCN(Cc2ccccc2)C1 (stereo unspecified)
inactive: [1] 3.75% | [2] 6.9% | [3] 7.15% | [4] -1.05% | [5] -12.7% | [6] -21.6%

CC(=O)OCc1cc(OC(C)=O)cnc1COC(C)=O
inactive: [1] -9.25% | [2] -24.6% | [3] -17.4% | [4] -19.2% | [5] -7.85% | [6] -36.2%

CCOc1ccccc1N
inactive: [1] 8.75% | [2] 16.2% | [3] -34% | [4] 9.5% | [5] -32% | [6] -20.1%

CC(O)C(O)C(O)C1OC1=O (stereo unspecified)
inactive: [1] 0.95% | [2] -9.8% | [3] 0.75% | [4] -43% | [5] -8.9% | [6] -1.05%

CC(=O)Nc1ccc(/C=C2\C(=O)Nc3ccccc32)cc1
inactive: [1] -15.4% | [2] -20.1% | [3] -23% | [4] -11.8% | [5] -8.5% | [6] -5.9%

CCCCC1=C(C)CCC1=O
inactive: [1] 17.9% | [2] 8.9% | [3] 8.7% | [4] 6.55% | [5] 2.85% | [6] 4.85%

CNC(=O)c1ccccc1CC1(O)CCCC1
inactive: [1] -9.85% | [2] -15.5% | [3] -0.5% | [4] 8.5% | [5] -9.75% | [6] -25.1%

Cc1ccccc1OCC1COCN(Cc2ccccc2)CO1 (stereo unspecified)
inactive: [1] 18.8% | [2] 21.2% | [3] 28.1% | [4] 20.6% | [5] 6.95% | [6] 32.9%

Cc1cccc(NC(=O)c2cccc(C(=O)Nc3cccc(C)c3C)c2)c1C
inactive: [1] -12.4% | [2] 0.6% | [3] 17.6% | [4] -15.9% | [5] 5.2% | [6] -21.9%

C=C1c2ccccc2C=NN1c1ccccc1
inactive: [1] 19.4% | [2] 4.35% | [3] 13.2% | [4] 4.25% | [5] -8.75% | [6] 1%

CC(=O)OC1CCC(C(C)C)CC1 (stereo unspecified)
inactive: [1] 4.35% | [2] -2.95% | [3] -0.25% | [4] -28.2% | [5] 1.15% | [6] -13.1%

COC(=O)CC1(C(=O)OC)Oc2ccc(Br)cc2C(=O)N1c1ccc(Br)cc1Cl (stereo unspecified)
inactive: [1] 26.9% | [2] -16.4% | [3] 24.6% | [4] 15.2% | [5] 19.4% | [6] 27.7%

Cn1c(COc2ccc(/C=N\NC(=O)c3ccc(C(=O)N/N=C/c4ccc(OCc5c[n+]6ccccc6n5C)cc4)cc3)cc2)c[n+]2ccccc12
inactive: [1] -5% | [2] 3.5% | [3] -2.85% | [4] 26.7% | [5] 1.6% | [6] -36.8%

c1ccc(-c2cc(-c3ccccc3)c3ccc4c(-c5ccccc5)cc(-c5ccccc5)c5ccc2c3c54)cc1
inactive: [1] -43% | [2] -17.4% | [3] -14.3% | [4] 11.6% | [5] -18.9% | [6] -26.2%

CC12CCCCC1=C(F)C(F)(F)S2 (stereo unspecified)
inactive: [1] 0.15% | [2] -17.4% | [3] 7.45% | [4] 24.6% | [5] -2.45% | [6] 17.7%

Cc1cccc(C2CCCCC2OS(C)(=O)=O)c1 (stereo unspecified)
inactive: [1] -2.95% | [2] -6.4% | [3] -16.9% | [4] -10.1% | [5] 11.8% | [6] -13.6%
